Data published in PubChem BioAssay (NCI).
Values joined by “and” are separate entries in the source; they are usually repeats but may differ in a detail not shown here. Identical values can stand only once. About 83,000 compounds went through this panel and 20% of them were active in at least one assay; those are over-represented in the sample as a whole.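 Single-concentration screen, 48 h exposure, 96-well plates. Endpoint: percent growth. Below 10 = active.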 Active and inactive are the calls of the source.

Columns and labels:
Assay in all cases: NCI-60 one-dose screen, 48 h (100 = growth as untreated, 0 = no growth, -100 = all killed)
Details in all cases: 10 µM unless noted
SR leukemia = test system: SR leukemia
RPMI-8226 leukemia = test system: RPMI-8226 leukemia
OVCAR-8 ovarian = test system: OVCAR-8 ovarian
OVCAR-4 ovarian = test system: OVCAR-4 ovarian
SK-OV-3 ovarian = test system: SK-OV-3 ovarian
IGROV1 ovarian = test system: IGROV1 ovarian
HS 578T breast = test system: HS 578T breast
NCI/ADR-RES ovarian = test system: NCI/ADR-RES ovarian
OVCAR-3 ovarian = test system: OVCAR-3 ovarian
OVCAR-5 ovarian = test system: OVCAR-5 ovarian

Measured: growth

C/C(=N/N)c1nnn(-c2ccc(Br)cc2)c1C
inactive: SR leukemia 96% | RPMI-8226 leukemia 105% | OVCAR-8 ovarian 102% | OVCAR-4 ovarian 110% | SK-OV-3 ovarian 109% | IGROV1 ovarian 95.1% | HS 578T breast 102% | NCI/ADR-RES ovarian 104%

COc1cc(OC)cc(-c2cc(-c3c[nH]c4ccccc34)nc(-c3c[nH]c4ccccc34)c2C#N)c1
inactive: SR leukemia 81.3% | RPMI-8226 leukemia 99% | OVCAR-8 ovarian 102% | OVCAR-4 ovarian 102% | SK-OV-3 ovarian 99.9% | IGROV1 ovarian 93.7% | HS 578T breast 102% | NCI/ADR-RES ovarian 97.1%

C/C(=C(\c1ccc(O)cc1)c1ccc(OCCN2CCCCCC2)cc1)c1ccc(Cl)cc1
active: SR leukemia -24.9% | RPMI-8226 leukemia -2.67% | OVCAR-8 ovarian -73.5% | OVCAR-4 ovarian -59.8% | SK-OV-3 ovarian -85.5% | IGROV1 ovarian -65.1% | OVCAR-3 ovarian -73.3% | HS 578T breast -46.2% | NCI/ADR-RES ovarian -72.7%

C=C(C)[C@@H]1CC[C@]2(C(=O)O)CC[C@]3(C)[C@H](CC[C@@H]4[C@@]5(C)C/C(=C/c6ccccn6)C(=O)C(C)(C)[C@@H]5CC[C@]43C)[C@@H]12
inactive: SR leukemia 29.1% | RPMI-8226 leukemia 13% | OVCAR-8 ovarian 32% | OVCAR-4 ovarian 36.2% | SK-OV-3 ovarian 70.4% | IGROV1 ovarian 51.6% | OVCAR-3 ovarian 40.8% | HS 578T breast 63.6% | NCI/ADR-RES ovarian 37.4%

C1=CC(c2nn3c(-c4ccccc4)nnc3s2)=Cc2ccccc2O1
inactive: SR leukemia 11.9% | RPMI-8226 leukemia 35.6% | OVCAR-8 ovarian 65.5% | OVCAR-4 ovarian 73.7% | SK-OV-3 ovarian 106% | IGROV1 ovarian 64.3% | HS 578T breast 61.1%

C#C[C@]1(O)CC[C@H]2[C@@H]3CC=C4c5sc(Nc6ncccc6C)nc5CC[C@]4(C)[C@H]3CC[C@@]21C
active: SR leukemia -3.26% | RPMI-8226 leukemia -36.2% | SK-OV-3 ovarian -37.2% | HS 578T breast -16.1%
inactive: OVCAR-8 ovarian 31.1% | OVCAR-4 ovarian 34.9% | IGROV1 ovarian 40% | OVCAR-3 ovarian 32.1% | NCI/ADR-RES ovarian 28.1%

COc1cc2cc(Oc3ccc(NC(=O)c4cc(C(F)(F)F)cc(C(F)(F)F)c4)cc3)c(C)nc2cc1OCCN1CCOCC1
inactive: SR leukemia 20.6% | RPMI-8226 leukemia 24.6% | OVCAR-8 ovarian 80.1% | OVCAR-4 ovarian 48.8% | SK-OV-3 ovarian 87.5% | IGROV1 ovarian 85.6% | OVCAR-3 ovarian 78.9% | HS 578T breast 36.7% | NCI/ADR-RES ovarian 62.4%

C[C@@H]1OCC2(CCN(c3cnc(C(=O)Nc4cc(F)cc5cccnc45)cn3)CC2)[C@@H]1N
inactive: RPMI-8226 leukemia 55.5% | OVCAR-8 ovarian 86.8% | OVCAR-4 ovarian 14.8% | SK-OV-3 ovarian 102% | IGROV1 ovarian 28% | OVCAR-3 ovarian 18.7% | HS 578T breast 66.6% | NCI/ADR-RES ovarian 76.4%
active: SR leukemia 2.82%

Brc1cccc(-c2cc(-c3cnc4c(c3)OCCO4)n[nH]2)c1
inactive: SR leukemia 13.4% | RPMI-8226 leukemia 26.2% | OVCAR-8 ovarian 46.4% | OVCAR-5 ovarian 72.3% | SK-OV-3 ovarian 77.1% | IGROV1 ovarian 45% | HS 578T breast 76.1% | NCI/ADR-RES ovarian 10.9%

Cc1c(C(=O)/C=C/c2ccc(Cl)cc2)nnn1-c1ccc2oc(=O)ccc2c1
inactive: SR leukemia 91% | RPMI-8226 leukemia 54.2% | OVCAR-8 ovarian 99.4% | OVCAR-5 ovarian 97.9% | SK-OV-3 ovarian 106% | IGROV1 ovarian 102% | HS 578T breast 109% | NCI/ADR-RES ovarian 88.4%

Cc1[nH]c(C(=O)Nc2ccc(S(=O)(=O)N3CCCCC3)cc2OCCOCCOCCOCCOCCOCCOCCOCCOCCOc2cc(S(=O)(=O)N3CCCCC3)ccc2NC(=O)c2[nH]c(C)c3c2CCCCC3=O)c2c1C(=O)CCCC2
active: SK-OV-3 ovarian -42.5% | IGROV1 ovarian 6.25% | HS 578T breast -17%
inactive: SR leukemia 10.9% | RPMI-8226 leukemia 10.6% | OVCAR-8 ovarian 13.6% | OVCAR-4 ovarian 12.5%

O=C(/C=C/C=C/c1csc(Br)n1)NO
inactive: SR leukemia 60% | RPMI-8226 leukemia 60.7% | OVCAR-8 ovarian 85.7% | OVCAR-4 ovarian 103% | SK-OV-3 ovarian 113% | IGROV1 ovarian 106% | HS 578T breast 98.5% | NCI/ADR-RES ovarian 74.6%

O=C(CCCCCCNC(=O)C(O)(O)C(F)(F)F)Nc1ccc(Cl)cc1
inactive: SR leukemia 12.1% | RPMI-8226 leukemia 20.1% | OVCAR-8 ovarian 11.9% | OVCAR-4 ovarian 47.4% | IGROV1 ovarian 27.8% | OVCAR-3 ovarian 24.9% | HS 578T breast 33.2% | NCI/ADR-RES ovarian 24.6%
active: SK-OV-3 ovarian -6.99%

COc1ccc(OC)c(CCn2cncc2-c2c[nH]c3ccc(Cl)cc23)c1
inactive: SR leukemia 16.3% | RPMI-8226 leukemia 33.9% | OVCAR-8 ovarian 40.5% | OVCAR-4 ovarian 16.2% | SK-OV-3 ovarian 43.1% | IGROV1 ovarian 58.8% | OVCAR-3 ovarian 40% | HS 578T breast 57.1% | NCI/ADR-RES ovarian 29.8%

C/C=C/CC(C)C(O)[C@H](NC(=O)[C@@H]1CCCN1C(=O)[C@](C)(CC)NC(=O)CCCCCCCCC)C(=O)N[C@@](C)(CC)C(=O)N[C@@H](CCC(N)=O)C(=O)N[C@H](CCC(N)=O)C(=O)NC(C)(C)C(=O)NC(C)(C)C(=O)N[C@@H](CCC(N)=O)C(=O)N[C@H](CC(C)C)C(=O)N[C@H](CO)CC(C)C (stereo not given in full)
12.6% (inactive) and 1.7% (active): SR leukemia
inactive: OVCAR-4 ovarian 86.8% and 43.1% | SK-OV-3 ovarian 107% and 19.3%
50.5% (inactive) and -38.3% (active): RPMI-8226 leukemia
71.4% (inactive) and -70.3% (active): NCI/ADR-RES ovarian
42.1% (inactive) and -54.9% (active): OVCAR-8 ovarian
active: OVCAR-3 ovarian 7.49% | HS 578T breast 6.26% and -64.4%
